Experiment: alternative oxidase inhibition and growth effect – profiling panel (AID 1259412);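 note: growth monitored over 72 h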
Conditions: AOX-dependent respiration, O2 uptake; measured here: growth, AOX-dependent treatment condition; at 500 µM; stronger effect = lower value

Compound | growth (% of control) [%]
COc1cccc(C(=O)Nc2cccc(OCc3ccccc3)c2)c1 | 105
COc1cc(NC(=O)c2cccc(C#N)c2)cc(OC)c1OC | 89.6
Cc1cccc(C(=O)NCc2ccc3c(c2)OCO3)c1 | 41.6
O=C(Nc1cccc(Br)c1)c1cccc(Br)c1 | 82.5
O=C(Nc1cccc(Br)c1)c1cccc(I)c1 | 103
Cc1cccc(C(=O)Nc2ccc(N3CCOCC3)cc2)c1 | 91
O=C(Nc1cccc([N+](=O)[O-])c1)c1ccccc1 | 61.1
COc1cc(NC(=O)c2cccc(Cl)c2)cc(OC)c1OC | 82.2
N#Cc1cccc(C(=O)Nc2ccccc2)c1 | 58.9
O=C(Nc1cccc(Br)c1)c1ccccc1 | 51.9
COc1cccc(C(=O)Nc2ccccc2C(N)=O)c1 | 80.1
O=C(Nc1cccc(F)c1)c1cccc(I)c1 | 64.5
COc1cc(NC(=O)c2cccc(C)c2)cc(OC)c1OC | 85.5
O=C(Nc1cccc(C(F)(F)F)c1)c1cccc(F)c1 | 7.63
O=C(Nc1cccc([N+](=O)[O-])c1)c1cccc(F)c1 | 91.1
O=C(Nc1cccc(Cl)c1)c1cccc(Br)c1 | 71.8
O=C(Nc1cccc(I)c1)c1ccccc1 | 95
O=C(Nc1cccc(OCc2ccccc2)c1)c1cccc(I)c1 | 36.7
O=C(Nc1cccc(NC(=O)c2cccc(I)c2)c1)c1cccc(I)c1 | 107
O=C(Nc1cccc(C(F)(F)F)c1)c1ccccc1 | 38.9
COc1cccc(C(=O)Nc2cccc(I)c2)c1 | 78.2
O=C(Nc1cccc(OCc2ccccc2)c1)c1cccc(F)c1 | 86
